Assay results published in PubChem BioAssay (NCATS).
Inconclusive results are not listed. Unmarked numbers belong to inactive results. Calls come from the whole dose curve; as a rule, active = well fitted activation curve with a large enough effect; inconclusive = small, poorly fitted or top-dose-only effect; inactive = no such curve, though single readings can be large or run the other way.

Each compound was assayed against Cellular tumor antigen p53 (Homo sapiens) (UniProt P04637) (assay: Primary qHTS for small molecule compounds that upregulate eGFP-tagged delta133p53alpha (in N-terminal) cells. (AID 2060322;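 note: series mostly up to about 56 µM; 0% = DMSO vehicle and 100% = reference activator; nearly all actives have a fitted effect of over 75% in size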)). Details: NCI-H358 eGFP-delta133p53alpha fluorescence, 24 h; activation: active compounds read high.
Cellular tumor antigen p53 (Homo sapiens), sequence (P04637 whole entry, looked up): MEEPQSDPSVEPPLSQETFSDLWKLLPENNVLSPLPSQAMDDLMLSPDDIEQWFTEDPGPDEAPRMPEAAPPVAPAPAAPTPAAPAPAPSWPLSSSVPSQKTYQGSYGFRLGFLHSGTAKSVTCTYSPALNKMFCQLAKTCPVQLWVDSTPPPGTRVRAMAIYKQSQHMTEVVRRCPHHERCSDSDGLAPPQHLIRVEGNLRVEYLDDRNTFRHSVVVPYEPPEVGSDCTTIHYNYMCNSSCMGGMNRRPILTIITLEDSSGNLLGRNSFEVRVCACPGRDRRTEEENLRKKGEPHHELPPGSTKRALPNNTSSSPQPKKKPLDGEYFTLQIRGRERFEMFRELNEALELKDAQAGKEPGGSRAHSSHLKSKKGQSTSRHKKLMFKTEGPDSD
In short: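 NCI-H358 cells pre-induced 24 h with 10 ng/ml doxycycline to express N-terminal eGFP-delta133p53alpha, then dosed 24 h at 37C without doxycycline; fixed, Hoechst-stained, GFP intensity by laser scanning cytometry, normalized to DMSO (0%) and 57.5 uM 5-azacytidine (100%).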
Compound `CC/C=C\CC1C(=O)C=CC1(CCCCC1CCC(=O)O1)OC(C)=O` (stereo not drawn) has an activation of 9.92%. Compound `CC(=O)OC1C(O)C(C)=C(CCC(C)CC(=O)O)C2(C)CCCC(C)(C)C12` (stereo not drawn) has an activation of 3.82%. Compound `COc1cc2c(c(OC)c1O)C(c1ccc(O)cc1)C1C(=O)OC3C(COC(=O)C1=C2)OC(CO)(OC1OC(COC(=O)/C=C/c2ccc(OC4OC(C)C(O)C(O)C4O)cc2)C(O)C(O)C1O)C3O` (stereo not drawn) has an activation of 23.2%. `COC1OC(O)C2(CCC3(O2)C(C)CC2OC(=O)C4(C)CCCC3(C)C24)C1O` (stereo not drawn) gave an activation of 9.92%. `C=C1[C@H](OC(C)=O)[C@H]2[C@@H](OC(C)=O)[C@](C)(OC(C)=O)C[C@]2(OC(C)=O)C(=O)[C@H](C)/C=C/C(C)(C)C(=O)[C@H](OC(=O)C(C)C)[C@H]1OC(C)=O` was tested, and the activation was 2.29%. `C=C[C@H]1[C@H](O[C@@H]2O[C@H](CO)[C@@H](O)[C@H](O)[C@H]2O)OC=C(C(=O)OC)[C@H]1C/C=C(/C=O)[C@@H]1C(C(=O)OC)=CO[C@@H](O[C@@H]2O[C@H](CO)[C@@H](O)[C@H](O)[C@H]2O)[C@@H]1C=C` was tested, and the activation was -22.1%. `Cc1cc(F)ccc1-c1nc(NCCN=C(N)NC#N)nc2c1ccc(=O)n2-c1c(F)cccc1F` gave an activation of -4.46%. For `CC(=O)O[C@@H]1[C@H](O[C@@H]2O[C@H](CO)[C@@H](O)[C@H](O)[C@H]2O)[C@@H](O[C@@H]2O[C@@H](C)[C@H](O)[C@@H](O[C@@H]3O[C@H](CO)[C@@H](O)[C@H](O)[C@H]3O)[C@H]2O)[C@H](OC(=O)C23CCC4(C)C(=CCC5C6(C)CC(O)C(O[C@@H]7O[C@H](C(=O)O)[C@@H](O)[C@H](O)[C@H]7O)C(C)(C(=O)O)C6CCC54C)C2CC(C)(C)CC3O)O[C@@H]1C` (stereo partly drawn), the activation was 22.9%.
